KDM5B inh – blocks human KDM5B histone demethylase activity | KDM5B demethylase, FDH-coupled NADH fluorescence (FDH is formaldehyde dehydrogenase) | actives 2.6% (n = 220,000) | Potency, µM (top dose mostly 57.7 µM), usual class: inhibitors; active means well fitted inhibition curve with a large enough effect; further: nearly all actives have a fitted effect of over 70% in size
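Measured: NADH fluorescence change, 30 min, RT. System: KDM5BΔAP 200 nM final, H3K4me3 peptide, α-KG, Fe(II), ascorbate, NAD⁺ plus FDH, pH 7.5 HEPES. Compounds: titrated, 10 min pre-incubation with enzyme.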
Of the large screens only hits and unclear results are named; the others gave an inactive call. Only a selection was taken, and hits are over-represented in it overall.

CCN(CC)CCNc1nc2c(c(=O)n(C)c(=O)n2C)n1CC(O)COc1ccccc1C (stereo not drawn)	none
O=C(CCn1nc(-c2ccc(Cl)cc2)c2ccccc2c1=O)Nc1ccc(F)cc1	none
CCn1cnc2c1c(=O)n(CC(=O)NC(C)c1ccccc1F)c(=O)n2Cc1ccccc1 (stereo not drawn)	none
COc1ccc(S(=O)(=O)c2c(C)c(C)n(C3CCCC3)c2NC(C)=O)cc1	none
O=C(Nc1ccccc1)Nc1ccc([C@H]2OCC(=O)N(Cc3ccccc3)[C@@H]2CO)cc1	none
CCC(C)Oc1cccc(C(=O)Nc2cccc3ccc(C)nc23)c1 (stereo not drawn)	none
O=C(c1cccnc1OC1CCN(S(=O)(=O)c2ccccc2)C1)N1CCOCC1 (stereo not drawn)	none
CSc1ccc(C)c(C(=O)NCC(C)C)c1	none
Cc1ccc(-c2ccc3nnc(CNC(=O)c4ccoc4)n3n2)cc1C	KDM5B inh 16µM
CCCNC(=O)CCc1ccc(C#N)cc1	none
O=C(CCN1CCCO1)N[C@@H]1COCC[C@@H]1OCc1ccccc1	none
